# PubChem BioAssay
# “And” between values parts separate entries of the source, which are not always exact repeats. Equal values may be shown once. Some compounds were tested as several samples or in several runs, with calls that do not always agree. The source made the active and inactive calls.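 How the source made its calls, unless noted: active means inhibition at or above 50% relative to wild type and mutant plate controls; inactive means inhibition below 50%.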
# Assays:
# [1] = inhibitors of mutant huntingtin aggregation, primary screen, imaging, exon1htt(103Q)mCFP cells, high-content imaging (AID 483;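 active means visual image review flags a hit and inhibition of aggregation exceeds 20%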;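 further: compound exposure lasted 3 days before fixation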;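 on nuclei count: percent of the per-plate median nuclei count of sample wells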); details: exon1htt(103Q)mCFP cell line, aggregate imaging, at 2 µM; inhibition of aggregation: stronger effect = higher value; nuclei count: measured here: cell count, toxicity
# [2] = inhibitors of E-selectin induction by TNFa, primary screen, imaging, HUVEC, immunofluorescence, MLSMR starter and 10KST1 sets (AID 487;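 active means visually confirmed hit in the image check and inhibition above 20%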;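 on inhibition: signal is fraction of cell area covered by stained E-selectin grains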;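 on nuclei count: 100% = median nuclei count of all wells on the same plate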); details: HUVEC TNFalpha-induced E-selectin immunofluorescence imaging, at 2 µM; inhibition: stronger effect = higher value; nuclei count: measured here: cell number, toxicity
# [3] = DUSP6 inhibitors restoring Erk phosphorylation by chemical complementation, primary imaging in DUSP6-transfected HeLa (AID 609;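 active means compounds giving at least 50% inhibition in the cell-based MKP-3 phosphatase rescue imaging test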;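 on inhibition: phospho-Erk level distribution per well compared with pooled transfected vehicle control wells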); details: HeLa MKP-3 transfected, phospho-Erk imaging KS statistic, at 10 µM, cells stimulated with TPA for 15 min
# [4] = target: Dual specificity protein phosphatase 6 (Homo sapiens) (UniProt Q16828); experiment: as above; details: HeLa MKP-3 transfected, phospho-Erk imaging KS statistic; at 10 µM; stronger effect = higher value; cells stimulated with TPA for 15 min
# Chain of Dual specificity protein phosphatase 6 (Homo sapiens) (Q16828 whole entry, looked up): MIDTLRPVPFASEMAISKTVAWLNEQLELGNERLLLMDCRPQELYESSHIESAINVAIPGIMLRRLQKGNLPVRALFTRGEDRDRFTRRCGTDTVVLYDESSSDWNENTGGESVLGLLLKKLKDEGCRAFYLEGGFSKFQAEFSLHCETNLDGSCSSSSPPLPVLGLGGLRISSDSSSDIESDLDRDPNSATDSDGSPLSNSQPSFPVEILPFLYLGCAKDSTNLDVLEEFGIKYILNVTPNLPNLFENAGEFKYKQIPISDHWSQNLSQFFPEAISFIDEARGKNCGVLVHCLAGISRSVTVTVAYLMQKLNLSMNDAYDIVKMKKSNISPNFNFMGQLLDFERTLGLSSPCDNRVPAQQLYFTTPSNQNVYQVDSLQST
# [5] = target: Voltage-gated potassium channel subunit beta-2 (Rattus norvegicus) (UniProt P62483); experiment: KvBeta enzyme negative modulators, primary screen, biochemical, NADPH fluorescence (AID 622;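 active means fluorescence slope higher than the sample average by over 3 SD, cut at about -0.22 in these data, passing the limit was not always enough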;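 further: slope of raw intensity against log time taken from 70 to 1610 s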); details: recombinant KvBeta, 4-cyanobenzaldehyde reduction, at 10 µM, stronger effect = higher value
# Chain of Voltage-gated potassium channel subunit beta-2 (Rattus norvegicus) (P62483 whole entry, looked up): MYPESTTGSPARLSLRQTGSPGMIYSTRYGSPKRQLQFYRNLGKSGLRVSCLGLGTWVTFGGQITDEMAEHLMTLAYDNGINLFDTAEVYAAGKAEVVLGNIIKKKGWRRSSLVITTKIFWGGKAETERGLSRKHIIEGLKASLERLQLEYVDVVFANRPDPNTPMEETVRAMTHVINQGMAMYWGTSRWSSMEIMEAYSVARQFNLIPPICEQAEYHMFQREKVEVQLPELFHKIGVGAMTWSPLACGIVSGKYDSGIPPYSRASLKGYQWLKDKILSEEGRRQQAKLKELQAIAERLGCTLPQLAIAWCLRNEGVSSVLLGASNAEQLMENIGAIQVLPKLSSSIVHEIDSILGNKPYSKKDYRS
# [6] = target: Voltage-gated potassium channel subunit beta-2 (Rattus norvegicus) (UniProt P62483); experiment: KvBeta positive modulators, primary screen, biochemical, NADPH fluorescence (AID 623;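 active means NADPH fluorescence slope more negative than the mean of all samples by about 3 SD, 99.7% confidence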;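 further: fluorescence intensity change per second fitted from 20 to 320 s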); details: Recombinant KvBeta, NADPH fluorescence decrease slope, 10 min; at 10 µM; stronger effect = lower value
# [7] = target: Alpha-2C adrenergic receptor (Homo sapiens) (UniProt P18825); experiment: modulators of alpha2C/GIRK thallium flux, primary screen, cell-based, HEK293 alpha2C/GIRK1/2 (AID 624;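 active means fluorescence slope after compound addition differing from the mean of all screened samples at 99.7% confidence, in either direction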;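 further: slope of fluorescence ratio to pre-addition baseline per second over 15 to 24 s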); details: thallium flux BTC fluorescence, at 10 µM, actives lie on both sides
# Chain of Alpha-2C adrenergic receptor (Homo sapiens) (P18825 whole entry, looked up): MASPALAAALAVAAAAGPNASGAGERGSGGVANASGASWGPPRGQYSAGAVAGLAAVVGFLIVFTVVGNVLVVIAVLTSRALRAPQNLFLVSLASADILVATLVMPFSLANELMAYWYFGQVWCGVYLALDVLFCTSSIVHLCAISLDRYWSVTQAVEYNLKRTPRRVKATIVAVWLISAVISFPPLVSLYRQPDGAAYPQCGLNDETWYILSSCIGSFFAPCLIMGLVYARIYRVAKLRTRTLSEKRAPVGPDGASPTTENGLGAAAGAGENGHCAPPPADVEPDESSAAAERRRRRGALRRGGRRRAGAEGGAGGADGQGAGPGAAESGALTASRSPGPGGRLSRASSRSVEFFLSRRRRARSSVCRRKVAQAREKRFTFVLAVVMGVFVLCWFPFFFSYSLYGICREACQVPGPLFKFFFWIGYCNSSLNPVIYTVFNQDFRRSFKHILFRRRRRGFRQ
# [8] = inhibitors of larval lipid processing in zebrafish, primary screen, whole organism, PED6 fluorescence, gall bladder and intestine (AID 686;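 active means a full or partial loss of lipid-probe fluorescence in the fish gall bladder, intestine or both, judged by eye; inactive means no fluorescence loss, or compound toxic to the fish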;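 further: larvae 5 to 7 days old with five fish per well; signal comes from phospholipase A2 cleavage of quenched PED6 carried via bile; overnight exposure to compound and PED6 before scoring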); details: Zebrafish larvae PED6 lipid processing, fluorescence scoring; screened at 20 µM (by protocol)
# [9] = inhibitors of Chlamydomonas gravitaxis, primary screen, whole organism, Chlamydomonas reinhardtii, WT vs cilia-less mutant, absorbance, 96-well (AID 463189); details: OD600 absorbance, 2 days, at 10 µM, stronger effect = higher value;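 further: 0% = wild type cc124 cells in DMSO and 100% = ciliumless bld1 mutant cells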
# [10] = inhibitors of Sendai virus-induced IRF3 signaling, primary screen, TLR/RLR signaling modifier project, cell-based, Sendai virus stimulus, luciferase, 10K MLSCN set (AID 602276;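 active means inhibition at or above 50% at 10 µM; inactive means inhibition below 50%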;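 further: firefly luciferase from ISG56 promoter only with Renilla not read in this screen; 0% = Sendai virus plus DMSO and 100% = medium plus DMSO without virus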); details: HEK293 RL24 IRF3 luciferase reporter, at 10 µM, stronger effect = higher value
# [11] = inhibitors of poly I:C-induced TLR3 signaling, primary screen, cell-based, poly I:C stimulus, luciferase, 10K MLSCN set (AID 602277;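 active means inhibition of the reporter signal at or above 50%; inactive means inhibition below 50%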); details: HEK293-TLR3 RL24 IRF3 luciferase reporter, at 10 µM, stronger effect = higher value
# [12] = measured here: cell density z-score
# [13] = measured here: nuclear c-Myc green intensity z-score
# [14] = measured here: nuclear pErk red intensity z-score, stronger effect = higher value
SMILES,inhibition of aggregation [1],nuclei count [1] [%],inhibition [2],nuclei count [2] [%],"z-score [3, 12]","z-score [3, 13]","z-score [3, 14]",inhibition [4],fluorescence slope [5],NADPH fluorescence slope [6],slope [7],outcome [8],inhibition [9],inhibition [10],inhibition [11]
CNC(=O)Oc1ccc2c(c1)[C@]1(C)CCN(C)[C@@H]1N2C,21.6% (inactive),88.6,-22.9% (inactive),104,-2.43,-0.577,-0.583,-6.41% (inactive),-0.435 (inactive),1.7e-05 (inactive),0.00657 (inactive),inactive,-0.375% (inactive) and -9.03% (inactive),15.2% (inactive),36.1% (inactive)
C[C@]12C=CC(=O)C=C1CC[C@H]1[C@@H]3C[C@@H](O)[C@](O)(C(=O)CO)[C@@]3(C)C[C@H](O)[C@@]12F,23.7% (inactive),50.2,-61.6% (inactive),117,-0.539,1.04,-0.0271,15.3% (inactive),-0.508 (inactive),-6.2e-05 (inactive),0.0055 (inactive),inactive,6.05% (inactive) and 21.3% (inactive),13.3% (inactive),37.9% (inactive)
CC(=O)Oc1ccc(C(c2ccc(OC(C)=O)cc2)c2ccccn2)cc1,-12.4% (inactive),99.8,-68.3% (inactive),100,-0.73,0.784,0.224,5.79% (inactive),-0.45 (inactive),-2.1e-05 (inactive),0.00425 (inactive),inactive,19.6% (inactive),12.5% (inactive),40.9% (inactive)
Cc1cccc(N2CN=c3s/c(=C\c4ccncc4)c(=O)n3C2)c1,13.2% (inactive),99.6,-56.6% (inactive),121,-0.505,-1.69,1.18,-10.5% (inactive),-0.334 (inactive),5.8e-06 (inactive),0.00412 (inactive),inactive,22.1% (inactive),10.3% (inactive),-3.47% (inactive)
CC(COc1ccccc1)N(CCCl)Cc1ccccc1 (stereo not drawn),3.6% (inactive),91.3,-41.5% (inactive),106,0.673,0.156,-1.5,3.59% (inactive),-0.458 (inactive),-8e-05 (inactive),0.00427 (inactive),inactive,-4.83% (inactive) and 76.9% (active),4.33% (inactive),22.7% (inactive)
CC(C)NCC(O)COc1ccc(CC(N)=O)cc1 (stereo not drawn),-3.8% (inactive),97.3,-96.5% (inactive),135,-1.26,-0.177,-0.441,-2.46% (inactive),-0.47 (inactive),1.8e-05 (inactive),0.00481 (inactive),inactive,-6.18% (inactive) and -8.19% (inactive),-12.5% (inactive),-8.56% (inactive)
CC(=O)OC[C@H]1O[C@@H](n2ncc(=O)[nH]c2=O)[C@H](OC(C)=O)[C@@H]1OC(C)=O,14.3% (inactive),77.3,-22.1% (inactive),116,1.58,-1.02,0.322,-0.828% (inactive),-0.468 (inactive),-5.4e-05 (inactive),0.0044 (inactive),,-10.6% (inactive),13.3% (inactive),-14.5% (inactive)
CCC(=O)O[C@]1(C(=O)CCl)[C@@H](C)C[C@H]2[C@@H]3CCC4=CC(=O)C=C[C@]4(C)[C@@]3(F)[C@@H](O)C[C@@]21C,-20.8% (inactive),56.7,-5.8% (inactive),116,-0.246,0.687,0.17,3.45% (inactive),-0.528 (inactive),-3.3e-05 (inactive),0.00421 (inactive),inactive,18.1% (inactive),-10.2% (inactive),-4.89% (inactive)
CCOC(=O)C1=C(C)NC(C)=C(C(=O)OC)C1c1cccc([N+](=O)[O-])c1 (stereo not drawn),-10.5% (inactive),97.3,-50.3% (inactive),103,1.1,0.446,0.0067,19% (inactive),-0.475 (inactive),-2e-05 (inactive),0.00369 (inactive),,5.78% (inactive) and 6.95% (inactive),12.9% (inactive),43.8% (inactive)
